Assay outcomes as filed in PubChem BioAssay.
Tau fibril FP: qHTS for Inhibitors of Tau Fibril Formation, Fluorescence Polarization; Potency, µM (titrated, usually from 57.7 µM), usual class: inhibitors; K18 P301L tau heparin fibrillization, Alexa594 FP, 6 h; hit rate 0.39% among 280,000; Microtubule-associated protein tau (Homo sapiens), P10636; AID 1468, 2008; note: nearly all actives have a fitted effect of over 55% in size
Target sequence (P10636 561-689 P618L limits assumed): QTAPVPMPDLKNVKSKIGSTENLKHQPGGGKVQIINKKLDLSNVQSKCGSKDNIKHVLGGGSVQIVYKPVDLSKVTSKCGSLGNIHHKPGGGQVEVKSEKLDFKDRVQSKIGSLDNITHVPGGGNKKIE
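K18 P301L tau (15 uM unlabeled/0.24 uM Alexa 594-labeled, final) + compound + heparin 20 uM final; 100 mM NaOAc pH 7; 6 hr 37 C; ThT 30 uM final added, 1 hr RT; FP ex 555/em 632 nm.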
Sfp PPTase inh: qHTS Assay for Inhibitors of Bacillus subtilis Sfp phosphopantetheinyl transferase (PPTase). hit rate 3.5% among 310,000. 4'-phosphopantetheinyl transferase ffp (Bacillus subtilis), Q9F4F7. Biochemical Sfp PPTase activity, qHTS. Potency, µM, hits mostly inhibitors;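 note: the enzyme is Sfp with the accession as filed and its product quenches rhodamine fluorescence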
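Fluorescence-quenching assay with 15 nM Sfp, 5 uM rhodamine-CoA and 12.5 uM BHQ-2-labelled ybbR peptide in pH 7.6 Hepes/MgCl2 buffer. Enzyme was pre-incubated with compound for 15 min at room temperature. Rate was taken from the 30-min fluorescence change (525/598 nm).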
Tau fibril ThT: qHTS for Inhibitors of Tau Fibril Formation, Thioflavin T Binding. Microtubule-associated protein tau (Homo sapiens), P10636. recombinant tau K18 P301L, heparin-induced fibrillization, ThT fluorescence. Potency, µM (doses to about 57.4 µM), hits mostly inhibitors. hit rate 2.1% among 270,000. AID 1460, 2008; note: nearly all actives have a fitted effect of over 55% in size
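Tau K18 P301L fragment (15 uM unlabeled plus 0.24 uM Alexa 594-labeled) in 100 mM sodium acetate pH 7 with compound, fibrillization induced by 20 uM heparin for 6 hr at 37 C. Thioflavin T (30 uM) added, fluorescence read after 1 hr (ex 450, em 510 nm).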
Tau fluor counter: Counterscreen qHTS for Inhibitors of Tau Fibril Formation, Fluorescence Polarization | tau K18 P301L Alexa594 fluorescence, heparin fibrillization | Potency, µM (series often up to 57.7 µM) | hit rate 0.93% among 280,000 | AID 1463, 2008; note: nearly all actives have a fitted effect of over 55% in size
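Human tau K18 P301L (15 uM unlabeled, 0.24 uM Alexa 594-labeled) in 100 mM sodium acetate pH 7 with 20 uM heparin, 6 hr at 37 C. ThT 30 uM added, 1 hr ambient; Alexa 594 FP and total fluorescence read at 555/632 nm.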
FBPA coupling cs: qHTS Assay for Inhibitors of Fructose-1,6-bisphosphate Aldolase from Giardia Lamblia: Coupling assay counterscreen. activity change, negative = inhibition, % at 58.2 µM, hits read low. AID 2472, 2010. coupling enzyme system counterscreen, AmpLite Red fluorescence. hit rate 0.67% among 290,000; in the data active = activity change below about -30%
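Activity here indicates interference with the coupling reaction, not aldolase inhibition. Compounds at 57.5 uM final met coupling enzymes for 10 min at RT; substrate and AmpLite Red detection followed, with a 525/598 nm fluorescence read after 20 min.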
Each line names hits and unclear results; the compound was inactive in the other large screens; [ ] = another dose, or the depositor's remark. In the library only some 5.2% were active in any assay of this set; here they are far more common. Unless noted, calls come from the whole dose curve; as a rule, active = well fitted curve in the direction sought with a large enough effect; inconclusive = small, poorly fitted or top-dose-only effect, or another doubt; inactive = no such curve, though single readings can be large; an effect the other way counts as inactive or inconclusive.

O=[N+]([O-])c1ccccc1/C=C/C=N/n1c(-c2cc(-c3ccccc3)n[nH]2)n[nH]c1=S	Sfp PPTase inh 18µM, Tau fluor counter inconclusive
Cc1ccccc1/C=N/Nc1nc2ccccc2c(=O)n1O	Sfp PPTase inh 32µM (no result: Tau fibril ThT)
O=c1c(-c2cccs2)nc2cnc(N3CCNCC3)nc2n1C1CC1	none (no result: Tau fibril FP, Tau fibril ThT, Tau fluor counter)
COC(=O)CSc1nc(C(C)C)nc2ccccc12	none
CCCN1CCc2[nH]c(=S)[nH]c(=O)c2C1	Sfp PPTase inh 50.1µM
CCN(c1ccccc1)S(=O)(=O)c1nnc(NC(=O)COc2ccc(OC)cc2)s1	Tau fibril ThT inconclusive (no result: Sfp PPTase inh, FBPA coupling cs)
Cc1ccc(NC(=S)Nc2cccc3cnccc23)cc1C	Sfp PPTase inh 40µM, FBPA coupling cs -44
CCC(Sc1nnc(C)n2c1cc1occc12)C(=O)Nc1ccccc1F (stereo unspecified)	Tau fibril ThT inconclusive (no result: Sfp PPTase inh, FBPA coupling cs)
COC(=O)[C@@H]1[C@@H](O)[C@]2(O)c3ccccc3O[C@]2(c2ccccc2)[C@H]1c1ccccc1	none
C=CCC(C)(O)c1ccc(OC)cc1 (stereo unspecified)	none
Cc1cc(C(=O)N/N=C/c2ccc(O)c([N+](=O)[O-])c2)n[nH]1	Tau fibril ThT inconclusive
CC(CN1CCOCC1)OC(=O)c1ccccc1 (stereo unspecified)	none
COc1cccc(NC(=O)NNS(=O)(=O)c2ccc(OC)cc2OC)c1	none (no result: Tau fibril FP, Tau fibril ThT, Tau fluor counter)
C=CCn1c(C)nc2ccccc2c1=O	none
COc1ccc(/C=N/Nc2nc(=O)[nH]nc2C)cc1OC	none
c1ccc2oc(C3=NNC(=NC4CC4)SC3)cc2c1	Tau fibril ThT 14.1µM
CCOC(=O)c1sc(NC(=O)Nc2ccc(Cl)cc2)cc1C	Tau fibril FP inconclusive, Tau fluor counter 3.2µM[quencher]
O=C(NCc1ccco1)Nc1cccs1	Sfp PPTase inh 17.8µM, Tau fibril ThT inconclusive
N#CC1=C2SCN(C3CCCCC3)CN2C(=O)CC1c1ccc(Br)cc1 (stereo unspecified)	Tau fibril FP inconclusive, Tau fibril ThT inconclusive (no result: Sfp PPTase inh, FBPA coupling cs)
CCc1ccc(CCC(=O)Nc2sc(C)c(C)c2C(=O)OC)o1	Sfp PPTase inh 56.2µM, Tau fibril ThT inconclusive
CCOC(=O)c1sc(N)c(C(=O)OCC)c1C	Tau fibril ThT inconclusive
O=C(Nc1ccc(Cl)cc1)Nc1ccc(N2CCCC2)c(S(=O)(=O)Nc2ccccc2Cl)c1	Tau fibril FP inconclusive, Tau fluor counter 2.8µM[quencher]
COc1ccc(C(=O)n2nc(-c3ccco3)nc2NCc2cccs2)cc1OC	Tau fibril ThT inconclusive, Tau fluor counter inconclusive (no result: Sfp PPTase inh, FBPA coupling cs)
CCOc1ccccc1CNC(=O)c1ccc(Cn2c(SCc3ccccc3)nc3cccnc32)cc1	Tau fluor counter inconclusive (no result: Sfp PPTase inh, FBPA coupling cs)
N#Cc1c(Nc2ccccc2)s[nH]c1=O	Tau fibril FP 16µM, Sfp PPTase inh 20µM, Tau fluor counter inconclusive (no result: Tau fibril ThT)
CCc1ccc(NC(=O)c2ccc3[nH]c(C)c(C)c3c2)cc1	Tau fibril FP inconclusive, Tau fibril ThT inconclusive (no result: Sfp PPTase inh, FBPA coupling cs)
CCOc1cc(Br)c(C2C(C(=O)OC)=C(C)NC3=C2C(=O)c2ccccc23)cc1OCC (stereo unspecified)	Tau fibril ThT inconclusive, Tau fluor counter inconclusive (no result: Sfp PPTase inh, FBPA coupling cs)
N#CC(C#N)=C1C=CC=CN1/C(=C\c1ccco1)C(=O)c1ccc(Br)cc1	Tau fibril FP inconclusive, Sfp PPTase inh 8.9µM, Tau fibril ThT 11µM
CCC(C)NC(=O)CSc1nc2cc3c(cc2c(=O)n1CCCC(=O)NCc1ccc2c(c1)OCO2)OCO3 (stereo unspecified)	none (no result: Sfp PPTase inh, FBPA coupling cs)
O=C(N/N=C/c1ccc(O)c(O)c1)c1ccc(CSc2cccc3cccnc23)cc1	Tau fibril ThT inconclusive, Tau fluor counter 22µM[quencher]
C#CCOc1ccc(C2C(C(=O)OC)=C(C)NC3=C2C(=O)c2ccccc23)cc1OCC (stereo unspecified)	Tau fibril ThT inconclusive, Tau fluor counter 11µM[quencher] (no result: Sfp PPTase inh, FBPA coupling cs)
COc1ccc2oc(=O)c(/C(C)=N/Nc3ccccc3)cc2c1	Tau fibril ThT 18µM, Tau fluor counter inconclusive
